From PubChem BioAssay AID504534 (National Center for Advancing Translational Sciences (NCATS), 2011)
Results filed as inconclusive are left out. A call without a number means that no potency is given here. Activity calls are given as the source filed them. Calls follow the shape of the dose curve; as a rule, active = well fitted curve in the direction sought with a large enough effect; inconclusive = small, poorly fitted or top-dose-only effect, or another doubt; inactive = no such curve, though single readings can be large or run the other way.

Assay: Secondary Assay for Inhibitors of Human Cdc-like kinase 4 (Clk4): HEK-293 Cell Viability Assay;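 also: cytotoxic hits lower the ATP light signal so activity reflects loss of viability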
Settings: HEK-293 viability, ATP luminescence (CellTiter-Glo), 24/48 h; series mostly up to 46.1 µM
Description: NIH Molecular Libraries Probe Production Centers Network [MLPCN] NIH Chemical Genomics Center [NCGC] MLPCN Grant: 1R03MH084827-01 Assay Submitter (PI): Tom Misteli NCGC Assay Overview: Cytotoxicity of the active compounds in the Clk4 screens was assessed using the CellTiter-Glo Luminescent Cell Viability Assay kit (Promega, USA) in the HEK-293 (ATCC) cell line. CellTiter-Glo measures the intracellular ATP present in metabolically active cells using Ultra-Glo as the luciferase to detect ATP levels. In brief, the luciferase in the buffer catalyzes the oxidation of luciferin to oxyluciferin and light which is dependent on ATP. […] Wells treated with various concentrations of cycloheximide (Sigma) and DMSO, and wells with media alone were used as positive and negative controls, respectively. […] [1] http://www.promega.com/tbs/tb288/tb288.pdf
NCGC Assay Protocol Summary: HEK-293 cells were grown in a flask up to 80% confluence. Cells were trypsinized, washed, and resuspended in MEM Eagle + 10% FBS + 1% pen-strep media at a concentration of 120 cells/uL. Five uL/well of cell solution was dispensed into a 1536-well assay plates (Greiner, solid white medium-binding plates) with Aurora Discovery BioRAPTR Flying Reagent Dispenser (FRD; Beckton-Dickenson). Cells were pre-incubated at 37 degree Celsius, 5% CO2 for four hours. Compound and control solutions (23nL) were then transferred to the assay plate using the Kalypsys 1536-pin tool. Assay plates were re- incubated at 37 degree Celsius, 5% CO2. After 24 or 48 hours, five uL of CellTiter Glo detection reagent was added. Luminescence signal was read with Perkin Elmer ViewLux plate reader after 30 min room temperature incubation.

Row | Compound | Potency
1 | c1nc(NCC2CCCC2)c2cc(-c3ccc4c(c3)OCO4)ccc2n1 | inactive
2 | NCCNc1ncnc2ccc(-c3ccc4c(c3)OCO4)cc12 | inactive
3 | CCOC(=O)c1ccc(-c2ccc3ncnc(NCc4ncc[nH]4)c3c2)o1 | inactive
4 | CN1CCCC1CCNc1ncnc2ccc(-c3ccc4c(c3)OCO4)cc12 (stereo not given) | inactive
5 | Cc1csc(CNc2ncnc3ccc(-c4ccc(C(=O)O)o4)cc23)n1 | inactive
6 | CN(Cc1cncn1C)c1ncnc2ccc(-c3ccc4c(c3)OCO4)cc12 | inactive
7 | c1csc(CNc2ncnc3cc(-c4ccc5c(c4)OCO5)ccc23)c1 | inactive
8 | Cc1csc(CNc2ncnc3ccc(-c4cccnc4)cc23)c1 | inactive
9 | O=C(O)c1ccc(-c2ccc3ncnc(N4CCOCC4)c3c2)o1 | inactive
10 | Fc1cccc(CNc2ncnc3ccc(-c4ccc5c(c4)OCO5)cc23)c1 | inactive
11 | CN(Cc1ccco1)c1ncnc2ccc(-c3ccoc3)cc12 | inactive
12 | Cc1nc(C)c(-c2ccc3ncnc(NCc4ncc[nH]4)c3c2)s1 | inactive
13 | Cc1ccc(CNc2ncnc3cc(-c4ccc5c(c4)OCO5)ccc23)o1 | inactive
14 | Clc1cccc(-c2ccc3ncnc(NCc4ccc5c(c4)OCO5)c3c2)c1 | inactive
15 | Cn1cnc(CCNc2ncnc3ccc(-c4ccc5c(c4)OCO5)cc23)c1 | inactive
16 | c1nc(N2CCC(N3CCCC3)CC2)c2cc(-c3ccc4c(c3)OCO4)ccc2n1 | inactive
17 | Cc1nc(CCN(C)c2ncnc3ccc(-c4ccc5c(c4)OCO5)cc23)cs1 | inactive
18 | COc1cccc(-c2ccc3ncnc(NCc4cc(C)cs4)c3c2)c1 | inactive
19 | CCOC(=O)c1ccc(-c2ccc3ncnc(NCc4csc(C)n4)c3c2)o1 | inactive
20 | Cn1ccc2cc(-c3ccc4ncnc(NCc5cccc(F)c5)c4c3)ccc21 | inactive

Row | Compound | Potency
21 | Cc1cccc(CNc2ncnc3ccc(-c4ccc5c(ccn5C)c4)cc23)c1 | inactive
22 | Cc1ccc(CNc2ncnc3ccc(-c4ccc([C@@H](C)O)o4)cc23)o1 | inactive
23 | O=C(O)c1ccc(-c2ccc3ncnc(NCCc4cnc[nH]4)c3c2)o1 | inactive
24 | c1csc(CCNc2ncnc3ccc(-c4ccc5c(c4)OCO5)cc23)c1 | inactive
25 | Cc1cccc(-c2ccc3ncnc(NCc4cccc(F)c4)c3c2)c1 | inactive
26 | Fc1cccc(CNc2ncnc3ccc(-c4ccoc4)cc23)c1 | inactive
27 | C[C@@H](O)c1ccc(-c2ccc3ncnc(NCc4cccs4)c3c2)o1 | inactive
28 | CCOC(=O)c1ccoc1-c1ccc2ncnc(NCCc3cnc[nH]3)c2c1 | inactive
29 | CN(CCc1ccco1)c1ncnc2ccc(-c3ccc4c(c3)OCO4)cc12 | inactive
30 | OCc1ccc(-c2ccc3ncnc(NCCc4cnc[nH]4)c3c2)o1 | inactive
31 | c1csc(CNc2ncnc3ccc(-c4ccc5c(c4)OCO5)cc23)c1 | inactive
32 | c1csc(CNc2ncnc3ccc(-c4ccc5c(c4)OCO5)cc23)n1 | inactive
33 | CC(C)(C)CNc1ncnc2ccc(-c3ccc4c(c3)OCO4)cc12 | inactive
34 | CCNC(=O)c1ccc(-c2ccc3ncnc(NCCc4cnc[nH]4)c3c2)o1 | inactive
35 | c1csc(CNc2ncnc3ccc(-c4ccc5c(c4)OCCO5)cc23)c1 | inactive
36 | Cc1nc(CNc2ncnc3ccc(-c4sc(C)nc4C)cc23)cs1 | inactive
37 | c1nc(N2CCNCC2)c2cc(-c3ccc4c(c3)OCO4)ccc2n1 | inactive
38 | CN(C)CCCNc1ncnc2ccc(-c3ccc4c(c3)OCO4)cc12 | inactive
39 | Clc1ccccc1-c1ccc2ncnc(NCc3ccc4c(c3)OCO4)c2c1 | inactive
40 | CN(C)CCNc1ncnc2ccc(-c3ccc4c(c3)OCO4)cc12 | inactive
